Results as given in the supplement of paper PMC3334620.
Whole data set: some 33,000 sequences, median “E-score (-0.5 to 0.5)” near -0.011, cut for the highest 2% near 0.28. The list comes from a sample in which the highest values are over-represented; it also holds similar and randomly drawn sequences.

molecular target: T1, Gcr1 (UniProt P07261); test: PBM E-score (8-mer binding enrichment) (E-score (-0.5 to 0.5)); higher = stronger / more preferred TF binding; settings: protein concentration: 100 nM; construct: GST-full length
T1 sequence: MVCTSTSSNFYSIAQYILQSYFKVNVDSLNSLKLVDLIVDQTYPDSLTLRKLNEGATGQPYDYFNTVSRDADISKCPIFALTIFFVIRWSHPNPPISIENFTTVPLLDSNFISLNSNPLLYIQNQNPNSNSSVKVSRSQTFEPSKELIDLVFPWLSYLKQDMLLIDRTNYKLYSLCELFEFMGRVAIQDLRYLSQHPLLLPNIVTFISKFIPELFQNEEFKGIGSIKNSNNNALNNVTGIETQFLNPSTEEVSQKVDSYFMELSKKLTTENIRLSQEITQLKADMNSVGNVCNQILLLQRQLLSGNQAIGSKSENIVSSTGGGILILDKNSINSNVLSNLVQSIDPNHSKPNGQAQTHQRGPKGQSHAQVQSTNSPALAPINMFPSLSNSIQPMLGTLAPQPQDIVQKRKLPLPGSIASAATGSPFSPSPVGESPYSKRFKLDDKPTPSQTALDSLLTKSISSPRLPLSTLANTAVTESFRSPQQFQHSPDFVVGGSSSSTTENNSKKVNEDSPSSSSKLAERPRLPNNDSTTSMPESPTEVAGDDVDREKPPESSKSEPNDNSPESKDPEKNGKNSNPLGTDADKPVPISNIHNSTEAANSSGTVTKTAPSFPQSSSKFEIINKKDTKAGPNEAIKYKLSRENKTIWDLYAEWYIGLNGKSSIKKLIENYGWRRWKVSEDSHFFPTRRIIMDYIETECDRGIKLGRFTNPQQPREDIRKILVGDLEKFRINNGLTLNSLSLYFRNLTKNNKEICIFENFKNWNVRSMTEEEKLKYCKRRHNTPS
Experimental: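 Universal 'all 10-mer' protein binding microarrays (Agilent AMADID 015681) probed with GST-tagged S. cerevisiae TFs (full-length or DBD) made by in vitro transcription/translation (PURExpress), about 100-200 nM. Bound TF was detected with fluorescent anti-GST. Each ungapped 8-mer (which stands for itself and its reverse complement) is scored by the PBM enrichment score (E-score), a modified Wilcoxon-Mann-Whitney statistic from -0.5 to +0.5, computed with the Universal PBM Analysis Suite. Scale: above 0.35 generally sequence-specific binding.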

| Sequence | PBM E-score |
| --- | --- |
| GTCAGGTA | 0.091 |
| CCAGAAAA | 0.335 |
| GATTCCCA | 0.334 |
| CACTGATC | -0.142 |
| GATAGGAA | 0.208 |
| ACTGGTCC | -0.314 |
| CTTATAAG | -0.0238 |
| AGAGGGGC | -0.044 |
| TCTGCCAA | 0.00421 |
| GGCCTGCA | -0.237 |
| CATTAGGC | -0.0378 |
| GCTTCAAA | 0.192 |
| AGGCAGCC | 0.382 |
| ATCCTAAA | 0.211 |
| TAGCCCCA | 0.139 |
| AAGCTTCT | 0.184 |
| TGCAACCA | 0.261 |
| GGAACCCA | 0.394 |
| CAGAACCG | 0.106 |
| CCATCCCC | 0.0989 |
| CCACTACA | 0.194 |
| GCCACAAA | 0.0996 |
| AGGCACTA | -0.113 |
| ATAGTGAA | -0.116 |
| ACTTTAAA | 0.0642 |

| Sequence | PBM E-score |
| --- | --- |
| AAGAAGCG | 0.0955 |
| ATAGGTCG | 0.0752 |
| CAGTGATA | 0.0897 |
| CCCCTCAA | -0.118 |
| CGGCGCGC | 0.193 |
| GGCTTCTA | 0.297 |
| TAATAGGA | 0.278 |
| ACACGCCA | -0.163 |
| AGGCGTGA | -0.191 |
| TGAAAGCA | 0.00794 |
| ACCCTGCG | -0.0486 |
| ACTTCCAG | 0.377 |
| CGCATCTA | 0.204 |
| CACCAGTC | -0.02 |
| GTAATGGA | 0.0927 |
| CCCGGGGC | 0.0219 |
| AGACCGCT | -0.2 |
| CGATGCCA | 0.156 |
| CCAGCAGC | 0.272 |
| AGGATCCA | 0.263 |
| CGGCAGAC | -0.254 |
| CACGTGCC | -0.121 |
| GACATCCC | 0.0126 |
| ACCCACTG | 0.147 |
| CGATCCAA | 0.0146 |

| Sequence | PBM E-score |
| --- | --- |
| AAACAGAG | -0.244 |
| CTTTGAGC | -0.149 |
| ATACGCAT | 0.23 |
| CCACTATA | 0.276 |
| CATGCCGA | 0.041 |
| ACTTCCAT | 0.145 |
| CTGGAAAC | 0.196 |
| ATTAAAAG | 0.239 |
| ATGGAAGG | -0.201 |
| ATCGGGTA | -0.136 |
| TGCGCCCA | 0.0933 |
| ATTTTTGG | 0.186 |
| CTGTTGAA | 0.0369 |
| ATTGGGTG | 0.085 |
| CACTGGAG | -0.0119 |
| GGTTCCTA | 0.342 |
| CGTGAACG | 0.0112 |
| GCTTCTCA | 0.299 |
| CCGGACGC | 0.31 |
| CAGGGTGC | 0.234 |
| ATTCCAGA | 0.286 |
| GTTAAAAC | -0.0162 |
| GAAGAAGA | 0.183 |
| GGGAGCCC | 0.226 |
| AGGCGAGC | -0.0288 |

| Sequence | PBM E-score |
| --- | --- |
| AGCAGCTG | 0.311 |
| TAAAGAGA | 0.0201 |
| CTGTGGCA | 0.0358 |
| ATCGGGAC | 0.0526 |
| AAGAAAAA | 0.164 |
| GTCGTTGA | -0.219 |
| ACCAGATA | 0.0838 |
| GCATCCCC | 0.351 |
| GAGTCCTA | 0.0444 |
| AGATACCA | 0.246 |
| TGAAGCCA | -0.0656 |
| CCCTTCCA | -0.0993 |
| GAGGAATA | -0.146 |
| TTCCTAAA | 0.36 |
| CCGGCTGA | -0.138 |
| AAGAAGAG | 0.237 |
| CCTGCGTA | 0.0119 |
| GCAGGCCC | -0.133 |
| ACGAGAGG | -0.238 |
| GGCGCCGA | 0.286 |
| ACGTAGCA | -0.079 |
| ACATTGCT | 0.0699 |
| AAAAGAAG | 0.309 |
| AAAGTGGT | 0.167 |
| AGGAGCCT | 0.109 |

| Sequence | PBM E-score |
| --- | --- |
| AAATTTTA | 0.126 |
| CGGGTGCC | 0.377 |
| AAAGAGAA | 0.022 |
| CAATTCCA | 0.0815 |
| AATGGGAT | 0.28 |
| CCGTCCTA | -0.158 |
| CGACATTA | 0.306 |
| ATATGCTA | 0.115 |
| GCAGAGTA | -0.0213 |
| AGCAACCC | 0.00142 |
| CGCAGCAG | 0.0351 |
| GAGCGAAC | -0.28 |
| CCACCCTA | 0.0045 |
| TCACCCAA | -0.00294 |
| AAGAGGAA | 0.285 |
| GTAGGCCA | -0.106 |
| AACTTCCG | 0.267 |
| TGAAACCA | 0.106 |
| ATGGGTGG | -0.0217 |
| CCAGTTAG | 0.0191 |
| ACGGAGCT | -0.175 |
| CAAGCTGC | 0.149 |
| AGATTCCG | 0.284 |
| GGTTAACC | -0.194 |
| AATCCAAA | 0.205 |

| Sequence | PBM E-score |
| --- | --- |
| GCCATCCC | -0.173 |
| GCAGATAC | 0.0819 |
| AGTGGAGC | 0.32 |
| ACGCAGAG | -0.141 |
| CGAGGGGC | 0.0171 |
| GCTGCCTA | 0.305 |
| AAGGACGC | 0.256 |
| AATTTACG | 0.0625 |
| AGTGGTAA | -0.099 |
| CCGAGTCA | -0.25 |
| TACCTAAA | 0.0795 |
| ACAAGAAT | 0.252 |
| ATTCCAGG | 0.097 |
| ATGGGCTC | 0.102 |
| GGAATCTA | 0.357 |
| ATACCAAC | -0.00844 |
| AGCCCGTG | -0.0206 |
| CTCTAAAC | 0.0413 |
| CAACTTCG | 0.107 |
| CTGATGCC | -0.0173 |
| ATGGCGCC | 0.343 |
| ACACGCCG | 0.199 |
| GAGAAAGA | -0.16 |
| AGCATCTC | 0.121 |
| AATACCAC | 0.097 |

| Sequence | PBM E-score |
| --- | --- |
| ATTGCCGA | -0.127 |
| TCTAGGAA | 0.105 |
| CGTGGGGA | 0.0446 |
| CGGCGTCC | 0.412 |
| CAGCCACG | 0.12 |
| GATGCCGA | 0.335 |
| ACATTTGC | -0.0633 |
| CGAAACAC | 0.13 |
| ATCCAAAG | 0.189 |
| TGTAGACA | -0.0678 |
| AAGGAATC | 0.26 |
| GGATCCAA | 0.299 |
| GATTAGGA | 0.169 |
| CAGCAACC | 0.287 |
| CAGAAGCA | 0.0126 |
| CCACCCAC | -0.0236 |
| ACGCCCGC | 0.105 |
| CGAGTGCC | -0.132 |
| GATCCCCA | 0.28 |
| AAATCGTT | -0.0365 |
| ACTTCTTA | 0.104 |
| CGGCTGCC | 0.376 |
